In the supplement of paper PMC12297408:
Structures can show the parent of a compound that is named as a salt. A number with no mark means an inactive call.

Test system: Plasmodium falciparum NF54/iGP1_RE9H ulg8 stage V gametocytes
Assay: gametocyte viability (luciferase signal relative to DMSO control) (% of DMSO control); higher = less gametocytocidal activity, active = 50 or less
Details: exposure time: 72 h
Procedure, shortened: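 Compounds from 10 mM DMSO stocks were spotted at nanolitre scale into 96-well plates, and day-12 stage V NF54/iGP1_RE9Hulg8 gametocytes (~2.5% gametocytemia, 3% hematocrit; medium with 0.5% Albumax II) were added to reach 10 µM or 1 µM, one well per concentration. The plates were kept at 37 °C for 72 h. Luminescence was then read on an IVIS Lumina II after mixing 90 µl of culture with 10 µl D-luciferin (30 mg/ml). Viability values are relative to the plate's mean DMSO vehicle signal.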

SMILES | gametocyte viability (concentration: 1 µM) | gametocyte viability (concentration: 10 µM)
Cn1c(Nc2ccc(C(F)(F)F)cc2)nc2cc(Oc3ccnc(-c4ncc(C(F)(F)F)[nH]4)c3)ccc21 | 103 | 104
Cc1ccc(Nc2nccc(N(C)c3ccc4c(C)n(C)nc4c3)n2)cc1S(N)(=O)=O [Pazopanib HCl] | 98 | 109
O=S(=O)(c1cccc2cnccc12)N1CCCNCC1 | 101 | 110
Cc1cnc(NC(=O)Nc2cc(Br)c(C)cc2OC[C@@H]2CNCCO2)cn1 | 102 | 113
O=C(Nc1cccc(Cl)c1)Nc1ncc(CCNc2ncnc3ccsc23)s1 | 110 | 120
Cn1cc(-c2ccc3nnc(C(F)(F)c4ccc5ncccc5c4)n3n2)cn1 | 98.2 | 118
COc1ncc(-c2ccc3nccc(-c4ccnnc4)c3c2)cc1NS(=O)(=O)c1ccc(F)cc1F | 100 | 103
CN(C)CCCn1cc(C2=C(c3c[nH]c4ccccc34)C(=O)NC2=O)c2ccccc21 | 92.7 | 115
COc1cccc2cc(-c3nc([C@H]4CC[C@H](C(=O)O)CC4)n4ncnc(N)c34)[nH]c12 | 108 | 109
CCOc1cc2ncc(C#N)c(Nc3ccc(OCc4ccccn4)c(Cl)c3)c2cc1NC(=O)/C=C/CN(C)C [Neratinib (HKI-272)] | 103 | 104
N#CC1(c2ccc(NC(=O)c3cccnc3NCc3ccncc3)cc2)CCCC1 [Apatinib (YN968D1)] | 96 | 95.4
CO[C@H]1C[C@@H]2CC[C@@H](C)[C@@](O)(O2)C(=O)C(=O)N2CCCC[C@H]2C(=O)O[C@H]([C@H](C)C[C@@H]2CC[C@@H](OC(=O)C(C)(CO)CO)[C@H](OC)C2)CC(=O)[C@H](C)/C=C(\C)[C@@H](O)[C@@H](OC)C(=O)[C@H](C)C[C@H](C)/C=C/C=C/C=C/1C [Temsirolimus (Torisel)] | 93.9 | 88.4
COc1ccc(-c2cc3c(C)nc(N)nc3n([C@H]3CC[C@H](OCCO)CC3)c2=O)cn1 | 95.3 | 84.2
O=C1NC(=O)/C(=C/c2ccc(-c3ccc(F)cc3O)o2)S1 | 100 | 110
CCc1cccc(CC)c1NC(=O)N1Cc2[nH]nc(NC(=O)c3ccc(N4CCN(C)CC4)cc3)c2C1 | 109 | 68.7
COc1ccc(S(=O)(=O)N(C(C)=O)c2ccccc2/C=C/c2cc[n+]([O-])cc2)cc1 | 98 | 112
NC(=O)c1ccc(N(C(N)=O)c2c(F)cccc2F)nc1-c1ccc(F)cc1F | 99.2 | 103
Cn1c(=O)n(-c2ccc(C(C)(C)C#N)cc2)c2c3cc(-c4cnc5ccccc5c4)ccc3ncc21 | 96.8 | 104
CN(C)C1CCN(C(=O)c2ccc(NC(=O)Nc3ccc(-c4nc(N5CCOCC5)nc(N5CCOCC5)n4)cc3)cc2)CC1 | 102 | 107
